T cruzi growth-1 = T. cruzi intracellular proliferation inhibitors, primary screen, cell-based, beta-gal Tulahuen parasites, NIH3T3 host, luminescence. T. cruzi beta-gal in NIH3T3, GalScreen luminescence, 90 h. AID 624255, 2012. inhibition, % at 8.34 µM. 5.9% of 77,000 active;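 active means mean inhibition above about 93%, with at least 55% of replicates each passing it, limit read from the data, passing the limit was not always enough; inconclusive means only one of those two conditions holds; inactive means neither condition holds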
Pf Dd2 growth = P. falciparum Dd2 growth inhibitors, primary screen, SYBR Green fluorescence, single dose replicates. 72 h; active compounds read low. activity change, % at 10 µM. 2.3% of 94,000 active; in the data active means activity change below about -80%; inconclusive means no clear call, values can overlap the other calls
C diff growth = C. difficile growth inhibitors, primary screen, HTS; Clostridium difficile clinical isolate growth, OD600, 24 h; active compounds read low; growth activity, negative = inhibition, % at 16 µg/mL (by protocol); 0.25% of 86,000 active;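 active means mean growth activity at or below -80% and every replicate also at or below -80%; inconclusive means mean at or below -80% but some replicate above -80%; inactive means mean growth activity above -80%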;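 further: 0% = DMSO wells and -100% = levofloxacin 16 µg/mL wells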
T cruzi growth-2 = T. cruzi intracellular proliferation inhibitors, confirmation, cell-based, NIH3T3 host, beta-gal parasite, luminescence, cherry-pick. T. cruzi beta-gal in NIH3T3, GalScreen luminescence, 90 h. 72% of 5,600 active. shares compounds with T cruzi growth-1. inhibition, % at 8.35 µM;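 active means mean replicate inhibition above about 95% and at least 55% of replicates individually reaching it, limit read from the data; inconclusive means only one of the two criteria is met; inactive means neither criterion is met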
T cruzi growth-3 = inhibitors of intracellular T. cruzi replication, confirmation, NIH3T3 host cells, beta-gal parasites, cherry-pick, set 2; shares compounds with T cruzi growth-1; T. cruzi beta-gal in NIH3T3, GalScreen luminescence, 90 h; inhibition, % at 2.09 µM; 21% of 5,600 active; AID 651740, 2012;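 active means mean inhibition above about 95%, with at least 55% of replicates also reaching it, limit read from the data; inconclusive means meets just one of the two conditions; inactive means meets neither condition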;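 further: plate controls were neutral control median for no effect and positive control median for full effect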
3T3 cytotox = cytotoxicity in mouse NIH/3T3 fibroblasts, confirmation, cytotoxicity control for T. cruzi proliferation inhibitor project, cell-based, cherry-pick, single point; shares compounds with T cruzi growth-1; NIH/3T3 viability, CellTiter-Glo ATP luminescence, 90 h; cytotoxicity (signal decrease), % at 8.35 µM; 14% of 5,600 active;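 active means mean signal decrease across replicates above about 35% based on untreated-well scatter, with enough replicates individually passing, limit read from the data; inconclusive means no rule stated though some were filed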;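 further: 0% = median of neutral control wells and 100% = median of positive control wells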
3T3 cytotox 2 = NIH/3T3 fibroblast cytotoxicity, confirmation, cytotoxicity control, cell-based, cherry-pick, single point, set 2; shares compounds with T cruzi growth-1; NIH/3T3 viability, CellTiter-Glo ATP luminescence, 90 h; inhibition, % at 24.9 µM; 56% of 5,600 active; AID 651744, 2012;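 active means mean loss of cell viability signal at or above a set limit, and enough replicates individually reaching it; inconclusive means meets only the mean limit or only the replicate share; inactive means meets neither condition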;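 further: 0% = median of neutral control wells and 100% = median of positive control wells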
An asterisk follows results filed as active; ? = inconclusive; nt = no result shown. A selection: hits, their analogues and other compounds. The true share with any hit is near 6.7%.

SMILES	T cruzi growth-1	Pf Dd2 growth	C diff growth	T cruzi growth-2	T cruzi growth-3	3T3 cytotox	3T3 cytotox 2
CN1C(=O)c2cc(NC(=O)c3cnccn3)ccc2OC[C@@H]2O[C@H](CC(=O)N[C@H]3CCN(Cc4ccccc4)C3)CC[C@H]21	81	-20	-3	nt	nt	nt	nt
CN(C)c1ccc2c(c1)[C@H]1C[C@H](CC(=O)NCc3ccc(Oc4ccccc4)cc3)O[C@H](CO)[C@H]1O2	135*	-90*	-3	76	32	-9	56*
C[C@H](CO)N1C[C@H](C)[C@@H](CN(C)Cc2cccc(C(=O)O)c2)Oc2cc(C3=CCCC3)ccc2S1(=O)=O	-41	-8	0	nt	nt	nt	nt
COCC#Cc1ccc2c(c1)O[C@@H](CN(C)CC1CCCC1)[C@H](C)CN([C@@H](C)CO)S2(=O)=O	106*	?	2	96*	46	21	104*
CO[C@H]1CN(C)C(=O)c2cc(NS(=O)(=O)CC(F)(F)F)ccc2OC[C@H](C)N(Cc2cccnc2)C[C@@H]1C	nt	32	nt	nt	nt	nt	nt
Cc1ccccc1-c1cnc2c(c1)C(=O)N([C@H](C)CO)C[C@H](C)[C@@H](CN(C)C(=O)c1ccncc1)O2	0	11	1	nt	nt	nt	nt
O=C(NCC(F)(F)F)[C@@H]1[C@@H](CO)[C@@H]2Cn3c(cccc3=O)[C@H]1N2C(=O)C1CC1	?	-13	-3	1	39	-13	3
Cc1ccccc1S(=O)(=O)Nc1ccc2c(c1)C(=O)N(C)[C@H]1CC[C@H](CC(=O)O)O[C@@H]1CO2	20	17	nt	nt	nt	nt	nt
C[C@@H]1CN([C@H](C)CO)C(=O)c2cccc(NC(=O)c3ccncc3)c2O[C@H]1CN(C)Cc1ccc(C(=O)Nc2ccccc2N)cc1	100*	-78	-5	107*	91	3	25
COCC(=O)N1C[C@@H](C)[C@@H](OC)CN(C)C(=O)c2cc(NC(=O)c3cnccn3)ccc2OC[C@H]1C	62	5	nt	nt	nt	nt	nt
CCCN(C)C[C@H]1Oc2cc(-c3ccccc3F)ccc2S(=O)(=O)N([C@H](C)CO)C[C@H]1C	58	-49	4	nt	nt	nt	nt
O=C(c1ccc(F)cc1)N1CCCCN2[C@H](C1)[C@@H](c1ccc(/C=C/c3ccccc3)cc1)[C@@H]2CO	99*	-18	7	109*	79	33	32*
C[C@@H]1CN([C@@H](C)CO)C(=O)c2cc(NC(=O)Nc3ccc4c(c3)OCO4)ccc2O[C@@H](C)CCCCO[C@H]1CN(C)Cc1ccc(Cl)c(Cl)c1	69	-59	5	nt	nt	nt	nt
C[C@H]1CN([C@@H](C)CO)C(=O)c2cc(C#Cc3cccc(F)c3)cnc2O[C@H]1CN(C)C(=O)C1CC1	69	-23	3	nt	nt	nt	nt
CC(C)C#Cc1ccc2c(c1)O[C@H](CN(C)C(=O)Nc1ccccc1)[C@H](C)CN([C@@H](C)CO)S2(=O)=O	nt	-5	4	nt	nt	nt	nt
O=C(C1CCCC1)N1CC[C@H]2[C@H](CO)Nc3ccc(Br)cc3[C@H]21	nt	24	17	nt	nt	nt	nt
O=C(NCC(F)(F)F)[C@@H]1[C@@H](CO)[C@@H]2Cn3c(cccc3=O)[C@@H]2N1CCC(F)(F)F	nt	25	0	nt	nt	nt	nt
O=C(c1ccccc1)N1CC[C@H]2[C@H](CO)Nc3ccc(-c4ccccc4F)cc3[C@H]21	108*	-17	57	98*	89	14	23
O=C(C[C@H]1CC[C@@H]2[C@H](COC[C@@H](O)CN2Cc2cc(F)ccc2F)O1)N1CCc2ccccc2C1	35	-7	13	nt	nt	nt	nt
C[C@H](CO)N1C[C@H](C)[C@H](CN(C)S(=O)(=O)c2ccccc2)OCCCC[C@H](C)Oc2ccc(NS(=O)(=O)c3ccc(Cl)cc3)cc2C1=O	118*	-33	-9	104*	88	-18	-5
O=C(C[C@@H]1C[C@H]2c3cc(NC(=O)NC4CCCC4)ccc3O[C@H]2[C@H](CO)O1)NCc1ccccc1	102*	-20	nt	11	-29	-8	22
Cc1ccc(S(=O)(=O)NCC[C@@H]2CC[C@H](NC(=O)NC(C)C)[C@@H](CO)O2)cc1	46	0	2	nt	nt	nt	nt
C[C@@H]1CCCCO[C@@H](CN(C)S(=O)(=O)c2cccs2)[C@H](C)CN([C@H](C)CO)C(=O)c2cc(NC(=O)Nc3ccccc3)ccc2O1	112*	nt	10	108*	76	-22	1
COc1ccc(S(=O)(=O)Nc2cccc3c2O[C@H](CN(C)Cc2ccc(C(=O)O)cc2)[C@H](C)CN([C@@H](C)CO)C3=O)cc1	?	23	nt	78	0	-3	15
Cc1noc(C)c1NC(=O)N[C@H]1CC[C@H](CCNC(=O)C2CCOCC2)O[C@H]1CO	-82	-15	nt	nt	nt	nt	nt
SMILES	T cruzi growth-1	Pf Dd2 growth	C diff growth	T cruzi growth-2	T cruzi growth-3	3T3 cytotox	3T3 cytotox 2
CN(C)CC(=O)N1[C@@H]2c3cccc(=O)n3C[C@@H]2[C@@H](CO)[C@@H]1C(=O)NCc1ccccc1F	nt	4	-1	nt	nt	nt	nt
CO[C@H]1CN(C)C(=O)c2cc(NC(=O)C3CC3)ccc2OC[C@H](C)N(C(=O)CN2CCOCC2)C[C@H]1C	31	0	nt	nt	nt	nt	nt
O=C(C[C@H]1CC[C@H](NC(=O)c2ccncc2)[C@@H](CO)O1)NCC1CC1	nt	nt	2	nt	nt	nt	nt
C[C@H](CO)N1C[C@H](C)[C@H](CN(C)C(=O)Nc2ccc3c(c2)OCO3)Oc2ccc(NS(=O)(=O)c3cn(C)cn3)cc2C1=O	-22	-16	nt	nt	nt	nt	nt
CCS(=O)(=O)N1CCCCN2[C@H](C1)[C@@H](c1ccc(-c3cccc(C#N)c3)cc1)[C@@H]2CO	73	-31	-2	nt	nt	nt	nt
C[C@H]1CN([C@@H](C)CO)S(=O)(=O)c2ccc(C#CC3(O)CCCC3)cc2O[C@H]1CN(C)C(=O)c1ccccc1	12	-46	-2	nt	nt	nt	nt
C[C@H]1CN([C@@H](C)CO)C(=O)c2cc(/C=C/c3ccccc3)cnc2O[C@@H]1CN(C)C(=O)C1CCC1	?	-70	-2	?	28	5	18
COc1ccc(CN(C)C[C@H]2Oc3ccc(NC(=O)Cc4cn(C)c5ccccc45)cc3CC(=O)N([C@H](C)CO)C[C@H]2C)cc1	74	31	-13	nt	nt	nt	nt
C[C@H](O)C#Cc1ccc([C@@H]2[C@@H](CO)N3CCCCN(S(=O)(=O)c4ccccc4)C[C@H]23)cc1	111*	-38	-8	61	-18	16	8
C[C@H](CO)N1C[C@H](C)[C@@H](CN(C)Cc2ccc(Oc3ccccc3)cc2)Oc2ccc(N(C)C)cc2CC1=O	116*	-23	3	114*	82	15	106*
Cc1cccc(-c2ccc([C@H]3[C@@H](CO)N4CCCCN(C(=O)c5cccnc5)C[C@H]34)cc2)c1	114*	25	0	96*	75	10	?

High-throughput results deposited in PubChem BioAssay by Broad Institute.
